Screening results as filed in PubChem.
An excerpt weighted towards active compounds, which were near 14% of everything screened.
Pf growth 96h – Primary qHTS for delayed death inhibitors of the malarial parasite plastid, 96 hour incubation. hit rate 6.9% among 320,000. Potency, µM (top dose mostly 28.7 µM), without a hit: at the top dose activity change, negative = inhibition, actives largely listed as inhibitors. P. falciparum luciferase reporter growth, 96 h; further: potency means the concentration at half of the fitted maximal effect
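96 h incubation, 37 C, 5% CO2, of luciferase-reporter P. falciparum-infected RBCs (2% hematocrit, 0.05% parasitemia final) with test compounds; endpoint luminescence.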
Pf growth 48h – Primary qHTS for delayed death inhibitors of the malarial parasite plastid, 48 hour incubation; P. falciparum luciferase growth in erythrocytes, 48 h; Potency, µM (top dose mostly 28.7 µM), without a hit: at the top dose activity change, negative = inhibition, hits mostly inhibitors; hit rate 5.9% among 310,000; further: potency means the concentration at half of the fitted maximal effect
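Growth was read as firefly luciferase luminescence after a 48 h, 37 C, 5% CO2 exposure of compounds to reporter-bearing P. falciparum cultures (0.1% parasitemia, 2% hematocrit final) in Albumax-supplemented RPMI 1640.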
FBPA Giardia inh – qHTS Assay for Inhibitors of Fructose-1,6-bisphosphate Aldolase from Giardia Lamblia; A8B2U2; purified Giardia FBPA; Potency, µM (highest dose often 59.6 µM), without a hit: top-dose activity, negative = inhibition, usual class: inhibitors; hit rate 0.71% among 290,000; AID 2451, 2010; further: potency means the concentration at half of the fitted maximal effect; nearly all actives have a fitted effect of over 55% in size
Target sequence (A8B2U2 whole entry, looked up): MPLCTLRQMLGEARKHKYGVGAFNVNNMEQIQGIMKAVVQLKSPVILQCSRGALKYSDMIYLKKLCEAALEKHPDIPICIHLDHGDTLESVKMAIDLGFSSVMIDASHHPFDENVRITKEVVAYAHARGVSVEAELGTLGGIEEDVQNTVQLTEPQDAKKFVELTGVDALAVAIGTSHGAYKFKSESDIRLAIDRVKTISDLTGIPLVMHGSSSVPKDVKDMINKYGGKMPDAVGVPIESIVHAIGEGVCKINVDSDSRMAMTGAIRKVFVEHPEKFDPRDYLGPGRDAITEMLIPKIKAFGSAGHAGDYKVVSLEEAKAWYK
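40 nM FBPA preincubated 10 min at RT with compound (up to 57.5 uM final), then substrate plus GAPDH/TPI/NAD/arsenate coupling and diaphorase/resazurin added. Fluorescence read after 20 min at RT, 525/598 nm.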
HCMV inh – qHTS Assay for inhibitors of the human cytomegalovirus (HCMV). HFF cells, HCMV-luciferase reporter, 72 h; active compounds read low. AID 1259415, 2018. activity change, negative = inhibition, % at 57.5 µM. hit rate 4.5% among 410,000; in the data active means activity change below about -60%; inconclusive means no clear call, values can overlap the other calls; inactive means above about -39%
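Human foreskin fibroblasts infected with luciferase-reporter HCMV at MOI 1 PFU/cell, compounds at two doses. Luciferase measured 72 h post infection; normalized to buffer-only basal and Salinomycin (10uM) controls.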
Sm TGR inh – qHTS Assay for the Inhibitors of Schistosoma Mansoni Peroxiredoxins; hit rate 3% among 360,000; purified TGR, DTNB reduction, TNB absorbance 405 nm; Schistosoma mansoni thioredoxin glutathione reductase (TGR), Q962Y6; Potency, µM (doses to about 114 µM), for inactives: at the highest dose activity change, negative = inhibition, most hits filed as inhibitors; further: potency means the concentration at half of the fitted maximal effect; nearly all actives have a fitted effect of over 60% in size
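Kinetic colorimetric format: TGR-catalysed, NADPH-driven DTNB reduction monitored via TNB absorbance. Enzyme dispensed at 20 nM; compound exposure 15 min at room temperature before reaction start.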
The depositor's hits bear a star; ? = inconclusive; / = no result shown; ! = not confirmed by another sample. Unless noted, the call rests on the fitted dose curve; in most records, active means well fitted curve in the direction sought with a large enough effect; inconclusive means small, poorly fitted or top-dose-only effect, or another doubt; inactive means no such curve, though single readings can be large; an effect the other way counts as inactive or inconclusive. On the % scale 0 is the no-effect control and ±100 the full control effect.

SMILES | Pf growth 96h | Pf growth 48h | FBPA Giardia inh | HCMV inh | Sm TGR inh
CC(C)(C)c1ccc(-n2ncc3c2CCCC3NC(=O)CCC2=NNC(=O)CC2)cc1 (stereo not drawn) | / | / | / | -76* | /
COc1ccc2c(c1)CC/C(=C\C=C\c1ccccc1)C2=O | ? | ? | ? | -10 | 45µM*
N#CCC(=O)Nc1ccc(C(=O)NNC(=S)NC2CC2)cc1 | 40% | 36% | / | -97* | -8%
CCCCCOC(=O)C1=C(C)NC(=O)NC1c1ccc2c(c1)OCO2 (stereo not drawn) | -3% | 60% | -3% | -36 | 4%
O=C(c1ccc(CS(=O)c2ccccc2Cl)o1)N1CCN(c2cccc(C(F)(F)F)c2)CC1 (stereo not drawn) | / | / | / | -96* | 1%
COC(=O)c1c(C)[nH]c(C(=O)CSc2ncnc3sc(-c4ccccc4)cc23)c1C | 0% | 7% | 7% | ? | 2%
COCC(C)N1C(=O)Cc2c1nc(N)c1c(N)nc(N3CCN(c4ccccc4F)CC3)c(C#N)c21 (stereo not drawn) | 1.3µM* | 5.9µM* | -30% | ? | -3%
COc1ccccc1CNC(=O)CN1NS(=O)(=O)c2ccccc2C1=O | / | / | / | 17 | /
CCOC(=O)c1cc(-c2ccccc2)n(CCC(=O)NCCc2ccccc2)c1C | / | / | / | -35 | 11%
Cc1ccc(C(=O)C[n+]2ccccc2)cc1 | 16% | 44% | -1% | -32 | 1%
Clc1cccc(-c2nc3c4ccccc4ccn3c2Cc2ccsc2)c1 | / | / | / | 33 | /
NC(=O)c1nsc(C(=O)N(CCc2ccccc2)C(C(=O)NC2CCCC2)c2ccco2)c1N (stereo not drawn) | 10µM* | ? | 9% | -60* | -1%
Cc1ccc(S(=O)(=O)N2CCCN(C(C)c3nc4ccccc4c(=O)[nH]3)CC2)cc1 (stereo not drawn) | 13µM* | ? | / | -19 | ?
NC(N)=NC(=O)Cc1c(Cl)cccc1Cl | 1.9µM*! | ? | -10% | 34 | -7%
COc1cc(C2c3cc4c(cc3OC(Nc3ccc(C(=O)O)cc3)C2C)OCO4)cc(OC)c1OC (stereo not drawn) | / | / | / | -60* | /
COc1ccc(CCNC(=O)[C@H](C)N2C(=O)N3CCc4c([nH]c5ccccc45)[C@@]3(C)C2=O)cc1OC | -5% | ? | -14% | -29 | 13%
CC1(C)C2CCC1(C)C(OCCNCCOC(=O)Nc1ccccc1)C2 (stereo not drawn) | -15% | ? | 2% | 0 | 7%
O=C(COc1ccc(C(=O)c2ccc(F)cc2)cc1)NCc1ccc(F)cc1 | ? | 20% | 1% | -78* | 0%
N#C/C(=C\c1ccc(OC(=O)c2ccc(Cl)s2)cc1)c1nc2ccccc2[nH]1 | ? | 1% | 5% | -36 | 4%
Cc1ccc2cc(CN(CCN(C)C)C(=S)Nc3ccccc3)c(=O)[nH]c2c1C | 1% | -22% | 5% | -6 | -30%
COc1ccc(-c2cc(C(C)=O)c(C)n2CCC(=O)NC2CCCCC2)cc1 | / | / | / | 0 | -1%
Cc1ccsc1C(=O)OCC(=O)NC1CCCC1 | 99% | 106% | / | -17 | 3%
CN(C)CCNC(=O)C1(O)c2cc(Br)ccc2NC(=O)N1c1ccc(Cl)cc1 (stereo not drawn) | 2% | -3% | 12% | -29 | -29%
Cc1ccc(C)c(N2CCN(C(=O)CN(C)S(=O)(=O)c3ccc4c(c3)CCC(=O)N4)CC2)c1 | 2.3µM* | / | 0% | -15 | 10%
Cc1ccc(C(=O)c2coc3ccc(O)c(CN4CCN(C)CC4)c23)cc1 | 32% | 3.7µM* | 1% | 19 | 6%
SMILES | Pf growth 96h | Pf growth 48h | FBPA Giardia inh | HCMV inh | Sm TGR inh
CCOCCCN(C(=O)c1snc(C(N)=O)c1N)C(C(=O)NC1CCCC1)c1ccc(OC)cc1 (stereo not drawn) | 5% | 8.3µM* | 14% | -15 | -6%
CCN1CCN(c2cc(C)c3cc(NC(=S)N4CCN(c5ccccc5)CC4)ccc3n2)CC1 | -19% | ? | -8% | -61* | -6%
CCn1c(/C=C/Nc2ccccc2)[n+](CC)c2cc(Cl)c(Cl)cc21 | ? | 7.4µM* | 0% | 1 | -11%
Cc1ccc(NC(=O)c2cc(S(=O)(=O)N3CCCCC3)ccc2N2CCOCC2)cc1F | / | 12µM* | 14% | 6 | 2%
O=c1c2sc3nc(N4CCOCC4)c4c(c3c2ncn1-c1ccccc1)CCCC4 | 31% | ? | 0% | -64* | 5%
Cc1ccccc1CN1CCC(CNC(=O)C2CCCN(c3ncnc4c3nc3n4CCCCC3)C2)CC1 (stereo not drawn) | 6.6µM* | 12µM* | / | -30 | -20%
C=C1C(=O)[C@]23C[C@H]1CC[C@H]2[C@]1(C)[C@@H](OC(C)=O)CC[C@@](C)(C(=O)O)[C@H]1C[C@@H]3O | / | / | / | -66* | /
COc1cc(C(=O)NC2CC2)cc(OC)c1OC | / | / | / | 31 | /
CC(C)Oc1ccccc1-c1nc(SCC(=O)c2ccc(F)cc2)n[nH]1 | / | / | / | 2 | -1%
COc1cc(CN2CCNCC2)cc(OC)c1OC | 121% | 22% | -3% | 31 | 10%
Cc1ccn2c(=S)[nH]nc2c1 | / | / | / | -67* | /
CCOc1ccccc1NC(=O)CCc1nnc2ccc(N3CCC4(CC3)OCCO4)nn12 | -9% | ? | 1% | -19 | 8%
CCc1nnc(NS(=O)(=O)c2ccc(NC(=O)c3ccc(C#N)cc3)cc2)s1 | 10µM* | ? | ? | 4 | 1%
O=C(c1cc(-c2ccc(Cl)cc2)on1)N1CCOCC1 | 2% | 153% | 6% | 51 | 0%
Cc1nnc(Sc2cc(NCCO)c([N+](=O)[O-])c3nonc23)s1 | 30% | ? | ? | -10 | ?
CC(C)C(O)(c1ccccc1)C(CN1CCOCC1)c1ccccc1 (stereo not drawn) | 12% | ? | ? | -18 | 55%
O=C(COCc1cc(-c2ccco2)on1)Nc1cc(Cl)ccc1O | / | / | / | -29 | ?
CCc1ccc(CN(C)C(=O)C2CCC(=O)N(CC3CCCCC3)C2)cc1 (stereo not drawn) | 13µM* | ? | -15% | 20 | 1%
CN1CC(C(=O)O)Cc2c1ccc1ccccc21 (stereo not drawn) | 40% | ? | 10µM* | 24 | 20µM*
Cc1cccc(NC(=O)CSc2nccn2Cc2ccc(F)cc2)c1C | / | / | / | -15 | 6%
O=C(NNC(=O)c1ccccc1OCc1ccccc1)c1ccccc1O | ? | ? | / | -88* | -23%
O=c1cc(CN2CCOCC2)c2cc(Cl)ccc2o1 | 1% | 9% | -14% | 60 | 1%
O=C(N/N=C/c1ccc(F)cc1)c1cc(-c2ccco2)nc2ccccc12 | 0% | 15% | -12% | 95 | 11µM*
C=C(C(C)=O)C(O)c1ccco1 (stereo not drawn) | / | / | -30% | / | /
CCc1nc(N2CCN(C(C)=O)CC2)c(C#N)c2c1COC(C)(C)C2 | ? | -21% | -1% | -8 | 3%
CCOc1ccc(Cl)cc1S(=O)(=O)N1CCC(C(=O)NCc2ccccn2)CC1 | ? | 9% | 7% | 26 | -14%
